Results published in the supplement of paper PMC13380429.

System: Vero E6 infected with SARS-CoV-2
Assay: inhibition of SARS-CoV-2 cytopathic effect; higher = more antiviral protection, active = above 15
Details: 48 h

Measured: inhibition of SARS-CoV-2 cytopathic effect

Oc1c(I)cc(I)c2cccnc12 [iodoquinol]
inactive: 1 nM -0.28% | 8.33 nM 2.09% | 100 nM -1.12% | 833.33 nM 1.46% | 10000 nM 0.59%

Cc1ccc2c(c1)c1c(n2CCc2ccc(C)nc2)CCN(C)C1 [latrepirdine]
inactive: 1 nM 1.25% | 8.33 nM -0.5% | 100 nM -0.92% | 833.33 nM 0.73% | 10000 nM 0.87%

CCCC(=O)O[C@]1(C(=O)CO)CC[C@H]2[C@@H]3CCC4=CC(=O)CC[C@]4(C)[C@H]3[C@@H](O)C[C@@]21C [hydrocortisone-butyrate]
inactive: 1 nM -1.77% | 8.33 nM 1.01% | 100 nM 3.36% | 833.33 nM 5.42% | 10000 nM 0.11%

CCNCCS(=O)(=O)NC[C@@]1(c2ccccc2)SC(NC(=O)C(C)(C)C)=NN1C(=O)C(C)(C)C [litronesib]
inactive: 1 nM 2.17% | 8.33 nM 5.24% | 100 nM 2.46% | 833.33 nM 0.96% | 10000 nM 0.39%

O=C(Nc1ccccc1-c1cn2c(CN3CCNCC3)csc2n1)c1cnc2ccccc2n1
inactive: 1 nM 0.17% | 8.33 nM 1.58% | 100 nM -0.07% | 833.33 nM -3.31% | 10000 nM -26.2%

O=C(Nc1c[nH]nc1-c1nc2ccc(CN3CCOCC3)cc2[nH]1)NC1CC1
inactive: 1 nM 0.02% | 8.33 nM -0.1% | 100 nM 0.35% | 833.33 nM 0.87% | 10000 nM -5.1%

O=C(NCCO)c1cccc(-c2cc(Nc3ccc(OC(F)(F)F)cc3)ncn2)c1
inactive: 1 nM 0.82% | 8.33 nM 1.06% | 100 nM 2.91% | 833.33 nM 3.22% | 10000 nM 0.55%
